{
  "source": "PubChem BioAssay (Tox21)",
  "note": "“And” between values parts separate entries of the source, which are not always exact repeats. Identical values can stand only once. Records with an inconclusive call do not appear. Entries that show only a call come without a potency. Some structures have more than one record in an assay (separate samples or runs), and their calls can disagree. The source made the active and inactive calls. The call rests on the fitted dose curve; in most records, active means well fitted cell-killing curve with a large enough effect in the repeat runs; inconclusive means weak or mixed curves, or effect the other way; inactive means no such curve, though single readings can be large or run the other way. Potency means the concentration at half of the fitted maximal effect.",
  "data": [
    {"test": "qHTS assay to identify small molecule antagonists of the glucocorticoid receptor (GR) signaling pathway - cell viability counter screen (AID 720693); further: nearly all actives have a fitted effect of over 55% in size", "conditions": "GR-bla HeLa viability, CellTiter-Glo luminescence, 18 h, with 5 nM dexamethasone present; series mostly up to 58.5 µM", "values": [
      {"smiles": "CC(C)CCCCCOC(=O)c1ccccc1C(=O)OCCCCCC(C)C", "Potency": "inactive"},
      {"smiles": "CC1(C)CN=C(NN=C(/C=C/c2ccc(C(F)(F)F)cc2)/C=C/c2ccc(C(F)(F)F)cc2)NC1", "Potency": "24.5 µM (active)"},
      {"smiles": "CCN(CC)c1c([N+](=O)[O-])cc(C(F)(F)F)c(N)c1[N+](=O)[O-]", "Potency": "inactive"},
      {"smiles": "CC(Cc1ccc(C(C)(C)C)cc1)CN1C[C@@H](C)O[C@@H](C)C1", "note": "(some centres undefined)", "Potency": "inactive"},
      {"smiles": "CN(C)[C@@H]1C(=O)C(C(N)=O)=C(O)[C@@]2(O)C(=O)C3=C(O)c4c(O)ccc(Cl)c4[C@@](C)(O)[C@H]3C[C@@H]12", "Potency": "inactive"},
      {"smiles": "C[C@@H]1O[C@@H](O[C@@H]2C=C3CC[C@@H]4[C@H](CC[C@]5(C)[C@@H](c6ccc(=O)oc6)CC[C@]45O)[C@@]3(C)CC2)[C@H](O)[C@H](O)[C@H]1O", "Potency": "0.091 µM (active)"},
      {"smiles": "Clc1ccc(CO/N=C(\\Cn2ccnc2)c2ccc(Cl)cc2Cl)c(Cl)c1", "Potency": "inactive"},
      {"smiles": "CCOP(=S)(OCC)OC(Cl)C(Cl)(Cl)Cl", "note": "(centres undefined)", "Potency": "inactive"},
      {"smiles": "COc1cc(N)c(Cl)cc1C(=O)NC1CN2CCC1CC2", "note": "(centres undefined)", "Potency": "inactive"},
      {"smiles": "CC(C)OS(C)(=O)=O", "Potency": "inactive"},
      {"smiles": "ClC1=C(Cl)C2(Cl)C3C(Cl)C=CC3C1(Cl)C2(Cl)Cl", "note": "(centres undefined)", "Potency": "inactive"},
      {"smiles": "Clc1ccc(CCC(Cn2ccnc2)Sc2c(Cl)cccc2Cl)cc1", "note": "(centres undefined)", "Potency": "inactive"},
      {"smiles": "CCCCOCN(C(=O)CCl)c1c(CC)cccc1CC", "Potency": "inactive"},
      {"smiles": "Cc1cc(C)c(C2=C(OC(=O)CC(C)(C)C)C3(CCCC3)OC2=O)c(C)c1", "Potency": "inactive"},
      {"smiles": "O=[N+]([O-])c1ccc2ccc3cccc4ccc1c2c34", "Potency": "inactive"},
      {"smiles": "CNC(C)Cc1ccc2c(c1)OCO2", "note": "(centres undefined)", "Potency": "inactive"},
      {"smiles": "O=[N+]([O-])O.O=[N+]([O-])O.[Cd]", "Potency": "inactive"},
      {"smiles": "N#CSCSC#N", "Potency": "22.4 µM (active) and 21.7 µM (active)"},
      {"smiles": "CC1(c2ccc(Oc3ccccc3)cc2)OC(=O)N(Nc2ccccc2)C1=O", "note": "(centres undefined)", "Potency": "22 µM (active)"},
      {"smiles": "CN(C)c1ccc(N=Nc2ccccc2)cc1", "Potency": "inactive"},
      {"smiles": "NNC(=O)c1ccccc1", "Potency": "inactive"},
      {"smiles": "CN(C)C(=S)[S-].CN(C)C(=S)[S-].[Cu+2]", "Potency": "2.67 µM (active)"},
      {"smiles": "CCCN(CC)CC1COC2(CCC(C(C)(C)C)CC2)O1", "note": "(centres undefined)", "Potency": "inactive"},
      {"smiles": "CC(C)CC(C)(c1ccc(O)cc1)c1ccc(O)cc1", "Potency": "49 µM (active)"},
      {"smiles": "COc1ccc(OC)c(CC(C)N)c1", "note": "(centres undefined)", "Potency": "inactive"},
      {"smiles": "C[C@]12CC[C@@H]3c4ccc(OC(=O)N(CCCl)CCCl)cc4CC[C@H]3[C@@H]1CC[C@@H]2O", "Potency": "inactive"},
      {"smiles": "CN(C)CCc1c[nH]c2cccc(O)c12", "Potency": "inactive"},
      {"smiles": "Clc1ccc(C(Cl)(Cl)Cl)c(Cl)c1", "Potency": "inactive"},
      {"smiles": "Oc1ccc(C(c2ccc(O)cc2)(C(F)(F)F)C(F)(F)F)cc1", "Potency": "inactive"},
      {"smiles": "CCCCCCCCCCCCCCCC[n+]1ccccc1", "Potency": "25.7 µM (active) and 30.9 µM (active) and 34.2 µM (active)"},
      {"smiles": "C[C@H]1CC[C@@H]2[C@@H](C)[C@H]3[C@H](C[C@H]4[C@@H]5CC=C6CC(O[C@@H]7O[C@H](CO)[C@H](O)[C@H](O[C@@H]8O[C@H](CO)[C@@H](O)[C@H](O)[C@H]8O)[C@H]7O[C@H]7O[C@@H](C)[C@H](O)[C@@H](O)[C@H]7O)CC[C@]6(C)[C@H]5CC[C@]34C)N2C1", "note": "(some centres undefined)", "Potency": "inactive"},
      {"smiles": "CCCOCC(=Nc1ccc(Cl)cc1C(F)(F)F)n1ccnc1", "Potency": "15.5 µM (active)"},
      {"smiles": "CC1(C)[C@H](C(=O)O[C@H](C#N)c2cccc(Oc3ccccc3)c2)[C@@H]1/C=C(\\Cl)C(F)(F)F", "Potency": "inactive"},
      {"smiles": "CCCN(CCC)CCc1c[nH]c2ccccc12", "Potency": "inactive"},
      {"smiles": "c1ccc2c(c1)[nH]c1cnccc12", "Potency": "inactive"},
      {"smiles": "O=[N+]([O-])c1ccc(Oc2ccc(C(F)(F)F)cc2[N+](=O)[O-])cc1", "Potency": "inactive"},
      {"smiles": "O=c1[nH]c2ccccc2n1CCCN1CCC(n2c(=O)[nH]c3cc(Cl)ccc32)CC1", "Potency": "inactive"}
    ]},
    {"test": "qHTS assay for identifying genotoxic compounds that show differential cytotoxicity against isogenic chicken DT40 cell lines with known DNA damage response pathways - wild type cell line (AID 743012); further: nearly all actives have a fitted effect of over 60% in size", "conditions": "DT40 wild type chicken cells viability, CellTiter-Glo, 40 h; series mostly up to 68.4 µM", "in_short": "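Quantitative HTS on parental DT40 cells: 40 h compound treatment at 37 C/5% CO2, with viability then determined by CellTiter-Glo luminescence. Values serve as the DNA repair-proficient reference for differential cytotoxicity.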", "values": [
      {"smiles": "CC(C)CCCCCOC(=O)c1ccccc1C(=O)OCCCCCC(C)C", "Potency": "inactive"},
      {"smiles": "CC1(C)CN=C(NN=C(/C=C/c2ccc(C(F)(F)F)cc2)/C=C/c2ccc(C(F)(F)F)cc2)NC1", "Potency": "4.33 µM (active)"},
      {"smiles": "CCN(CC)c1c([N+](=O)[O-])cc(C(F)(F)F)c(N)c1[N+](=O)[O-]", "Potency": "19.3 µM (active)"},
      {"smiles": "CC(Cc1ccc(C(C)(C)C)cc1)CN1C[C@@H](C)O[C@@H](C)C1", "note": "(some centres undefined)", "Potency": "9.69 µM (active)"},
      {"smiles": "CN(C)[C@@H]1C(=O)C(C(N)=O)=C(O)[C@@]2(O)C(=O)C3=C(O)c4c(O)ccc(Cl)c4[C@@](C)(O)[C@H]3C[C@@H]12", "Potency": "inactive"},
      {"smiles": "C[C@@H]1O[C@@H](O[C@@H]2C=C3CC[C@@H]4[C@H](CC[C@]5(C)[C@@H](c6ccc(=O)oc6)CC[C@]45O)[C@@]3(C)CC2)[C@H](O)[C@H](O)[C@H]1O", "Potency": "0.127 µM (active)"},
      {"smiles": "Clc1ccc(CO/N=C(\\Cn2ccnc2)c2ccc(Cl)cc2Cl)c(Cl)c1", "Potency": "13.3 µM (active)"},
      {"smiles": "CCOP(=S)(OCC)OC(Cl)C(Cl)(Cl)Cl", "note": "(centres undefined)", "Potency": "inactive"},
      {"smiles": "COc1cc(N)c(Cl)cc1C(=O)NC1CN2CCC1CC2", "note": "(centres undefined)", "Potency": "inactive"},
      {"smiles": "CC(C)OS(C)(=O)=O", "Potency": "inactive"},
      {"smiles": "ClC1=C(Cl)C2(Cl)C3C(Cl)C=CC3C1(Cl)C2(Cl)Cl", "note": "(centres undefined)", "Potency": "inactive and 48.6 µM (active)"},
      {"smiles": "Clc1ccc(CCC(Cn2ccnc2)Sc2c(Cl)cccc2Cl)cc1", "note": "(centres undefined)", "Potency": "12.7 µM (active)"},
      {"smiles": "CCCCOCN(C(=O)CCl)c1c(CC)cccc1CC", "Potency": "8.63 µM (active)"},
      {"smiles": "Cc1cc(C)c(C2=C(OC(=O)CC(C)(C)C)C3(CCCC3)OC2=O)c(C)c1", "Potency": "inactive"},
      {"smiles": "O=[N+]([O-])c1ccc2ccc3cccc4ccc1c2c34", "Potency": "inactive"},
      {"smiles": "CNC(C)Cc1ccc2c(c1)OCO2", "note": "(centres undefined)", "Potency": "inactive"},
      {"smiles": "O=[N+]([O-])O.O=[N+]([O-])O.[Cd]", "Potency": "43.3 µM (active)"},
      {"smiles": "N#CSCSC#N", "Potency": "5.57 µM (active) and 1.21 µM (active)"},
      {"smiles": "CC1(c2ccc(Oc3ccccc3)cc2)OC(=O)N(Nc2ccccc2)C1=O", "note": "(centres undefined)", "Potency": "1.09 µM (active)"},
      {"smiles": "CN(C)c1ccc(N=Nc2ccccc2)cc1", "Potency": "inactive"},
      {"smiles": "NNC(=O)c1ccccc1", "Potency": "inactive"},
      {"smiles": "CN(C)C(=S)[S-].CN(C)C(=S)[S-].[Cu+2]", "Potency": "14.9 µM (active)"},
      {"smiles": "CCCN(CC)CC1COC2(CCC(C(C)(C)C)CC2)O1", "note": "(centres undefined)", "Potency": "5.45 µM (active)"},
      {"smiles": "CC(C)CC(C)(c1ccc(O)cc1)c1ccc(O)cc1", "Potency": "inactive"},
      {"smiles": "COc1ccc(OC)c(CC(C)N)c1", "note": "(centres undefined)", "Potency": "inactive"},
      {"smiles": "C[C@]12CC[C@@H]3c4ccc(OC(=O)N(CCCl)CCCl)cc4CC[C@H]3[C@@H]1CC[C@@H]2O", "Potency": "inactive"},
      {"smiles": "CN(C)CCc1c[nH]c2cccc(O)c12", "Potency": "30.3 µM (active)"},
      {"smiles": "Clc1ccc(C(Cl)(Cl)Cl)c(Cl)c1", "Potency": "inactive"},
      {"smiles": "Oc1ccc(C(c2ccc(O)cc2)(C(F)(F)F)C(F)(F)F)cc1", "Potency": "inactive and 61.1 µM (active)"},
      {"smiles": "CCCCCCCCCCCCCCCC[n+]1ccccc1", "Potency": "427 nM (active) [middle of 4 runs]"},
      {"smiles": "C[C@H]1CC[C@@H]2[C@@H](C)[C@H]3[C@H](C[C@H]4[C@@H]5CC=C6CC(O[C@@H]7O[C@H](CO)[C@H](O)[C@H](O[C@@H]8O[C@H](CO)[C@@H](O)[C@H](O)[C@H]8O)[C@H]7O[C@H]7O[C@@H](C)[C@H](O)[C@@H](O)[C@H]7O)CC[C@]6(C)[C@H]5CC[C@]34C)N2C1", "note": "(some centres undefined)", "Potency": "26.6 µM (active) and inactive"},
      {"smiles": "CCCOCC(=Nc1ccc(Cl)cc1C(F)(F)F)n1ccnc1", "Potency": "4.32 µM (active)"},
      {"smiles": "CC1(C)[C@H](C(=O)O[C@H](C#N)c2cccc(Oc3ccccc3)c2)[C@@H]1/C=C(\\Cl)C(F)(F)F", "Potency": "50.5 µM (active)"},
      {"smiles": "CCCN(CCC)CCc1c[nH]c2ccccc12", "Potency": "53.8 µM (active)"},
      {"smiles": "c1ccc2c(c1)[nH]c1cnccc12", "Potency": "inactive"},
      {"smiles": "O=[N+]([O-])c1ccc(Oc2ccc(C(F)(F)F)cc2[N+](=O)[O-])cc1", "Potency": "19.3 µM (active)"},
      {"smiles": "O=c1[nH]c2ccccc2n1CCCN1CCC(n2c(=O)[nH]c3cc(Cl)ccc32)CC1", "Potency": "26.6 µM (active)"}
    ]}
  ]
}
